In PubChem BioAssay AID1259415 (National Center for Advancing Translational Sciences (NCATS), 2018):
Out of some 410,000 compounds screened, about 18,000 (4.4%) were called active. Roughly 7% stayed inconclusive and do not appear here. Cut-off read from the data, not from the text of the source: active = activity change below about -60%; inconclusive = no clear call, values can overlap the other calls; inactive = above about -39%. The entries come from a sample that favours actives as a whole.

assay: qHTS Assay for inhibitors of the human cytomegalovirus (HCMV); settings: HFF cells, HCMV-luciferase reporter, 72 h; at 57.5 µM; active compounds read low
Excerpt: NCGC Assay Overview: Infection with human cytomegalovirus (HCMV) continues to pose significant threats for pregnant women and immunocompromised hosts. HCMV causes serious morbidity and mortality in transplant recipients, and congenital HCMV is the leading infectious cause of mental retardation and deafness in children. In the 1990s, the annual costs associated with the disease burden of congenital CMV were estimated at around $2 billion. A HCMV vaccine is not available yet and HCMV therapies result in intolerable side effects and emergence of drug resistant viruses. […] Towards this goal we have developed and characterized a luciferase HCMV reporter that was initially used in 96 well plates and then optimized to 1536-well plates for utilization in screening of the MLSMR collection, the NGCG diversity collection and the NCGC Pharmaceutical Collection of approved and investigational drugs.
NCGC Assay Protocol Summary:
This is a cell-based assay for HCMV inhibition in HFFs cells. The screening used 2 compound doses and the HCMV-luciferase at MOI of 1 PFU/cell. Cells were treated and infected with HCMV. At 72 h post infection cell lysates were collected and luciferase activity was determined using the Glomax-Multi + Detection System (Promega, Madison, WI). Data were normalized to the controls for basal activity (buffer only) and known HCMV inhibitors Salinmoycin.
1536-well assay protocol for the assay:
(1) Add 3 ul CMV/HFF cell culture. 1000 cells/well in DMEM nirmal media.
(2) Incubate 16 hr at 37C.
(3) Add 23 nl control compound, 10uM of Salinomycin.
(4) Add 23 nl compounds in DMSO solution.
(5) Add 3 ul CMV suspension. Final 1 puf/ul, Virus stock 2000pfu/ul
(6) Incubate 72 hrs at 37C.
(7) Add 4 ul OneGlo Luc Reagent.
(8) Incubate 5 min at room temperature.
% is set by controls: 0 for no effect and ±100 for the full control effect.

Question: Which activity change, negative = inhibition does the source give for `COc1ccc(N=CN2c3ccccc3-n3cccc3C2CCc2ccccc2)cc1` (stereo not given) here?
Answer: Its activity change, negative = inhibition is 29.9% (inactive).

Question: For `COc1ccc(C(=O)NCC(c2ccc(N(C)C)cc2)N2CCc3ccccc32)c(OC)c1` (stereo not given), which activity change, negative = inhibition is on record?
Answer: The activity change, negative = inhibition was -18.8% (inactive).

Question: With `Cc1oc2ccc(O)c(CN3CCCCC3)c2c1C(=O)Nc1cccc(C(F)(F)F)c1` as the compound, how does the activity change, negative = inhibition read?
Answer: Its activity change, negative = inhibition is -76.5% (active).

Question: With `Cc1cccc(CN2CCN(C3CN(Cc4ccccc4)S(=O)(=O)C3)CC2)c1` (stereo not given) as the compound, how does the activity change, negative = inhibition read?
Answer: Its activity change, negative = inhibition is -24.1% (inactive).

Question: Which activity change, negative = inhibition does the source give for `CCOc1ccc(CNC(=O)CCc2c(C)nn(-c3ccc(N4CCCCC4)nn3)c2C)cc1` here?
Answer: Its activity change, negative = inhibition is 17.5% (inactive).

Question: Which activity change, negative = inhibition does the source give for `OC[C@@H]1CN(Cc2ccncc2)C[C@H](n2cnc3c(N4CCN(c5ccccc5)CC4)ncnc32)O1` here?
Answer: The activity change, negative = inhibition was -88% (active).

Question: With `Cc1ccc(S(=O)(=O)N(C)C)cc1NC(=O)CN1c2cccc3cccc(c23)S1(=O)=O` as the compound, how does the activity change, negative = inhibition read?
Answer: The activity change, negative = inhibition was -17.7% (inactive).

Question: For `Cc1ccccc1-c1nc(NC(C)C)nc2cc(-c3ccccc3)sc12`, which activity change, negative = inhibition is on record?
Answer: The activity change, negative = inhibition was -8.38% (inactive).

Question: Which activity change, negative = inhibition does the source give for `Cc1cc(NS(=O)(=O)c2ccc(NC(=O)c3ccccc3C)cc2)nc(C)n1` here?
Answer: Its activity change, negative = inhibition is -5.8% (inactive).

Question: Which activity change, negative = inhibition does the source give for `COc1ccc(-c2csc(Nc3ccc(O)cc3)n2)cc1` here?
Answer: The activity change, negative = inhibition was -72.3% (active).

Question: Which activity change, negative = inhibition does the source give for `N#Cc1cccc(CN2CCC(=O)N([C@H](CO)c3ccccc3)CC2)c1` here?
Answer: The activity change, negative = inhibition was -24.2% (inactive).

Question: Which activity change, negative = inhibition does the source give for `O=c1c2ccccc2nc2n1C(CSCc1cccc(C(F)(F)F)c1)CS2` (stereo not given) here?
Answer: The activity change, negative = inhibition was -67.5% (active).

Question: With `CCc1nc2cccnc2n1-c1ccc(C(=O)O)cc1` as the compound, how does the activity change, negative = inhibition read?
Answer: The activity change, negative = inhibition was -6.51% (inactive).

Question: For `Cc1c(C)c(C)c(S(=O)(=O)N2CCC3(CC2)OCCO3)c(C)c1C`, which activity change, negative = inhibition is on record?
Answer: The activity change, negative = inhibition was -6.48% (inactive).

Question: For `Cc1cc(NC(=O)CCC(=O)N(c2cccc(F)c2)C(C(=O)NC2CCCC2)c2ccncc2)no1` (stereo not given), which activity change, negative = inhibition is on record?
Answer: The activity change, negative = inhibition was -19.9% (inactive).

Question: With `NC1=NC(=O)C(Cc2cccc(Cl)c2Cl)S1` (stereo not given) as the compound, how does the activity change, negative = inhibition read?
Answer: The activity change, negative = inhibition was -8.43% (inactive).

Question: Which activity change, negative = inhibition does the source give for `CCOc1ccc(NC(=O)c2c(NC(=O)Cc3ccccc3)sc3c2CCCCC3)cc1` here?
Answer: Its activity change, negative = inhibition is -74.7% (active).

Question: For `CC(=O)Nc1ccc(NC(=O)CCN2C(=O)C3CC=CCC3C2=O)cc1` (stereo not given), which activity change, negative = inhibition is on record?
Answer: Its activity change, negative = inhibition is 19.5% (inactive).

Question: For `CC(C)N1C(=O)N(c2ccccc2)C(C)(O)CC1(C)C` (stereo not given), which activity change, negative = inhibition is on record?
Answer: Its activity change, negative = inhibition is -26.6% (inactive).

Question: For `Oc1ccccc1-c1nc2ccc(Cl)cn2c1Nc1ccc2c(c1)OCCO2`, which activity change, negative = inhibition is on record?
Answer: The activity change, negative = inhibition was -5.59% (inactive).

Question: Which activity change, negative = inhibition does the source give for `CCOC(=O)C1CCN(c2ncnc3c2c(-c2ccccc2)cn3-c2cccc(C)c2)CC1` here?
Answer: The activity change, negative = inhibition was -35.2% (inactive).

Question: For `CC1=C(C(=O)N(C)C)CC(CC(=O)NCCc2ccccn2)C(=O)N1CCC1=CCCCC1` (stereo not given), which activity change, negative = inhibition is on record?
Answer: The activity change, negative = inhibition was 8.56% (inactive).

Question: Which activity change, negative = inhibition does the source give for `CC(=O)N1c2ccccc2CC1C(=O)N1CCN(c2ccc(F)cc2)CC1` (stereo not given) here?
Answer: Its activity change, negative = inhibition is 16.1% (inactive).

Question: For `COc1cccc(C(=O)Nc2c3c(nn2-c2cccc(C)c2C)CS(=O)(=O)C3)c1OC`, which activity change, negative = inhibition is on record?
Answer: The activity change, negative = inhibition was -4.86% (inactive).

Question: For `Cc1cccn2c(=O)c3cc(C(=O)NC(C)c4ccccc4)c(=N)n(CCCO)c3nc12` (stereo not given), which activity change, negative = inhibition is on record?
Answer: Its activity change, negative = inhibition is -15.1% (inactive).

Question: For `COC(=O)c1c(C)[nH]c(C(=O)/C=C/c2ccc(Cl)cc2)c1C`, which activity change, negative = inhibition is on record?
Answer: The activity change, negative = inhibition was -85.4% (active).

Question: For `CN(C)S(=O)(=O)c1cc(C(=O)Nc2ccn(C)n2)c(Cl)cc1Cl`, which activity change, negative = inhibition is on record?
Answer: The activity change, negative = inhibition was 0% (active).

Question: Which activity change, negative = inhibition does the source give for `CC(Sc1nnc(C2CC2)n1C1CC1)C(=O)Nc1ccc(C(N)=O)cc1` (stereo not given) here?
Answer: Its activity change, negative = inhibition is 36.3% (inactive).

Question: For `COc1ccc(NC(=O)C2(C)Cc3c(-c4cccc(NC(C)=O)c4)ccnc3O2)cc1OC` (stereo not given), which activity change, negative = inhibition is on record?
Answer: The activity change, negative = inhibition was 16% (inactive).

Question: For `c1ccc2c(c1)C(=NC1CCCCC1)NC2=NC1CCCCC1`, which activity change, negative = inhibition is on record?
Answer: Its activity change, negative = inhibition is -38.8% (inactive).

Question: With `COc1cccc(NC(=O)c2ccc3nc(CCc4ccccc4)oc3c2)c1` as the compound, how does the activity change, negative = inhibition read?
Answer: Its activity change, negative = inhibition is 41.2% (inactive).

Question: With `O=C(C[C@H]1CC[C@H]2[C@@H](COC[C@H](O)CN2C(=O)c2ccccn2)O1)N1CCN(c2ccccc2)CC1` as the compound, how does the activity change, negative = inhibition read?
Answer: Its activity change, negative = inhibition is -65.2% (active).

Question: With `COc1ccc(NC(=O)C2CCCN(S(=O)(=O)c3c(C)[nH]c(=O)[nH]c3=O)C2)c(OC)c1` (stereo not given) as the compound, how does the activity change, negative = inhibition read?
Answer: The activity change, negative = inhibition was 10.4% (inactive).

Question: With `CC1Cc2ccccc2N1S(=O)(=O)c1cccc(C(=O)NCC(c2ccco2)N2CCCC2)c1` (stereo not given) as the compound, how does the activity change, negative = inhibition read?
Answer: Its activity change, negative = inhibition is -24% (inactive).

Question: With `CC1CCCN(CCOCCOc2ccccc2-c2ccccc2)C1` (stereo not given) as the compound, how does the activity change, negative = inhibition read?
Answer: Its activity change, negative = inhibition is -71.7% (active).

Question: With `COc1ccc(-n2c(SCC(=O)Nc3ccc(Cl)c(C)c3)nc3n[nH]c(C)c3c2=N)cc1` as the compound, how does the activity change, negative = inhibition read?
Answer: The activity change, negative = inhibition was 0% (inactive).

Question: Which activity change, negative = inhibition does the source give for `Cc1cccc(C)c1-n1nnnc1C1C(=O)NC(=S)N1c1ccccc1` (stereo not given) here?
Answer: The activity change, negative = inhibition was 26.7% (inactive).

Question: With `COC(=O)C1(O)CC(C(C)C)=NN1C(=O)c1ccc(Cl)cc1` (stereo not given) as the compound, how does the activity change, negative = inhibition read?
Answer: Its activity change, negative = inhibition is 27.1% (inactive).

Question: Which activity change, negative = inhibition does the source give for `C/C(=N\NC(=O)Cc1ccccc1[N+](=O)[O-])c1cccnc1` here?
Answer: The activity change, negative = inhibition was 44.6% (inactive).

Question: With `Cc1nnc(SCC(=O)NCc2ccccc2Cl)c2nn(-c3ccccc3)c(C)c12` as the compound, how does the activity change, negative = inhibition read?
Answer: Its activity change, negative = inhibition is -12.6% (inactive).

Question: Which activity change, negative = inhibition does the source give for `Cc1ccnc(SCC(=O)Nc2cccc(S(=O)(=O)N3CCOCC3)c2)n1` here?
Answer: The activity change, negative = inhibition was -25.4% (inactive).

Question: Which activity change, negative = inhibition does the source give for `CCOC(=O)Cc1ccc(NC(=O)Nc2c[nH]c(=O)[nH]c2=O)cc1` here?
Answer: The activity change, negative = inhibition was 8.88% (inactive).

Question: For `COC(=O)C(C)N=Cc1ccccc1` (stereo not given), which activity change, negative = inhibition is on record?
Answer: The activity change, negative = inhibition was -19.2% (inactive).

Question: For `CCCCOc1ccc(CN2C(=O)C(=O)c3cc(Br)cc(C)c32)cc1OC`, which activity change, negative = inhibition is on record?
Answer: Its activity change, negative = inhibition is -102% (active).

Question: With `CCOc1ccccc1N(C)C(=O)c1cc2c(s1)-c1ccccc1OC2` as the compound, how does the activity change, negative = inhibition read?
Answer: The activity change, negative = inhibition was 2.75% (inactive).

Question: For `O=C(CSc1nnc2c(n1)[nH]c1ccccc12)NC1CCCCC1`, which activity change, negative = inhibition is on record?
Answer: Its activity change, negative = inhibition is -65.5% (active).

Question: With `CC1(C(=O)O)CCN1C(=O)/C=C/c1ccccc1` (stereo not given) as the compound, how does the activity change, negative = inhibition read?
Answer: Its activity change, negative = inhibition is -1.81% (inactive).

Question: Which activity change, negative = inhibition does the source give for `Cc1ccc(CN2CCNC(=O)C2CC(=O)NCc2csc(C(C)C)n2)cc1` (stereo not given) here?
Answer: Its activity change, negative = inhibition is 6.06% (inactive).

Question: Which activity change, negative = inhibition does the source give for `COc1ccccc1OCc1ccc(C(=O)NC(C)c2ccccc2)o1` (stereo not given) here?
Answer: Its activity change, negative = inhibition is 26.2% (inactive).

Question: With `CC(C)CCOc1ccc(C(=O)C[N+]2(C)CCOCC2)cc1` as the compound, how does the activity change, negative = inhibition read?
Answer: The activity change, negative = inhibition was -4.43% (inactive).

Question: For `CCOc1ccc(OCC)c(Nc2nc3ccccc3n3nnnc23)c1`, which activity change, negative = inhibition is on record?
Answer: Its activity change, negative = inhibition is -1.18% (inactive).

Question: For `COc1ccc(CCNCc2c(C(=O)O)c(C)n(Cc3cccc(C)c3)c2C)cc1OC`, which activity change, negative = inhibition is on record?
Answer: The activity change, negative = inhibition was -1.54% (inactive).

Question: Which activity change, negative = inhibition does the source give for `COc1ccc(Cl)cc1NC(=O)Cn1c(=O)c2ccccc2n2nncc12` here?
Answer: Its activity change, negative = inhibition is 11.9% (inactive).

Question: For `COc1ccccc1NC(=O)c1sc2nc(C)c(C(=O)Nc3ccc(Cl)cc3)c(-c3ccc(Br)cc3)c2c1N`, which activity change, negative = inhibition is on record?
Answer: The activity change, negative = inhibition was -104% (active).

Question: With `CCc1ccc(N(CC)C(=O)CCn2cnc3onc(-c4ccc(F)cc4)c3c2=O)cc1` as the compound, how does the activity change, negative = inhibition read?
Answer: Its activity change, negative = inhibition is 4.29% (inactive).
